ADAM17 inh: ADAM17 inhibitors, primary screen, biochemical, QFRET | Disintegrin and metalloproteinase domain-containing protein 17 (Homo sapiens), P78536 | recombinant ADAM17, EDANS/DABCYL FRET peptide cleavage | inhibition, % at 6.95 µM | 370,000 tested, 0.83% active;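 active = inhibition above the mean of compounds lying between control limits plus 3 SD, set per campaign, cut at about 8.5% in these data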
NPR1 activator: GC-A stimulated cGMP production enhancers – HEK293 GC-A cells, cGMP TR-FRET, EC30 ANP, primary screen | 370,000 tested, 0.14% active | 0% at EC30 ANP, 100% saturating ANP | Atrial natriuretic peptide receptor 1 (Homo sapiens), P16066 | activation, % at 10 µM; in the data active = activation above about 40%
ADAM10 inh: human ADAM10 inhibitors, primary screen, biochemical, QFRET, HTS. AID 720582, 2013. recombinant ADAM10, EDANS/DABCYL FRET peptide cleavage, 3 h. Disintegrin and metalloproteinase domain-containing protein 10 (Homo sapiens), O14672. inhibition, % at 7 µM. 370,000 tested, 0.62% active;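 active = inhibition above a per-campaign cutoff equal to the mean of compounds falling between control-based bounds plus 3 SD, cut at about 20% in these data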
KLK7 zymogen act: proKLK7 zymogen activators, primary screen, biochemical, fluorescence intensity | AID 652039, 2013 | 370,000 tested, 0.9% active | activation, % at 7 µM | purified proKLK7, EDANS-DABCYL substrate fluorescence; 100% is mature enzyme control, 0% vehicle;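 active = activation above the mean of all tested compounds plus 3 SD, computed per campaign excluding outliers beyond control limits, cut at about 13% in these data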
GC-B act: human GC-B receptor activators, primary screen, HEK293 GC-B cells, cGMP TR-FRET, EC30 CNP; Atrial natriuretic peptide receptor 2 (Homo sapiens), P20594; 0% at EC30 CNP, 100% saturating CNP; activation, % at 10 µM; 370,000 tested, 0.11% active; AID 1920062, 2024;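 active = activation at 10 µM reaching about 35% in either raw or pattern-adjusted values, limit read from the data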
KLK7 act conf: proKLK7 zymogen activators, confirmation, biochemical, fluorescence intensity, triplicate. shares compounds with KLK7 zymogen act. purified proKLK7, EDANS-DABCYL substrate fluorescence; scaled: vehicle 0, mature enzyme 100. activation, % at 7 µM. 3,200 tested, 68% active. AID 686949, 2013;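 active = activation, as change over the incubation, above the mean of all tested compounds plus 3 SD, cut at about 13% in these data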
EDANS-DABCYL int: EDANS-DABCYL substrate optical interference, artefact control for kallikrein-7 zymogen activator project, biochemical, fluorescence intensity, high throughput; 3,200 tested, 80% active; shares compounds with KLK7 zymogen act; activation, % at 7 µM; no enzyme, 4 h; solvent 0%, active enzyme control 100%;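 active = activation above the all-compound mean plus 3 SD, ignoring values outside control-based bounds, cut at about 4.8% in these data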;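 also: value is the 4 h activation minus the activation read at time zero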
Numbers stand for hits; 0 = inactive; - = no result given. Shown are actives, neighbours in structure and some others; about 2.2% of the full set was active somewhere.

SMILES	ADAM17 inh	NPR1 activator	ADAM10 inh	KLK7 zymogen act	GC-B act	KLK7 act conf	EDANS-DABCYL int
CS(=O)(=O)N(CC(=O)N1CCN(c2ccccc2)CC1)c1cccc(Br)c1	0	0	0	0	0	-	-
COc1cccc(CN(Cc2ccccc2F)S(=O)(=O)c2ccc(S(=O)(=O)NCc3ccccc3)cc2)c1	0	0	0	0	0	-	-
COC(=O)[C@]12C[C@H](CC(=O)N3CCN(C(=O)c4ccco4)CC3)C(=O)N(CCC3=CCCCC3)C1=C[C@H](C(C)C)O[C@@H]2C1CC1	0	0	0	0	0	-	-
CC1CC(Nc2cccc(O)c2)=CC(=O)O1 (configuration not stated)	0	0	0	13.4	0	0	0
COCCCn1c(=N)c(C(=O)NCC2CCCO2)cc2c(=O)n3cccc(C)c3nc21 (configuration not stated)	0	0	0	121	0	61	71
O=C1CCC(=O)N1c1nc2n(n1)C(c1ccccc1)C=C(c1ccc(Br)cc1)N2 (configuration not stated)	0	0	0	30	0	64	47
O=C(Nc1ccc(F)cc1)Nc1c(-c2ccccc2)nc2ncccn12	0	0	0	0	0	-	-
COC(=O)[C@]12C[C@H](CC(=O)NCc3cccc(C(F)(F)F)c3)C(=O)N(Cc3ccccc3)C1=C[C@H](C1CCCC1)O[C@@H]2C	0	0	0	0	0	-	-
Cc1ccccc1-n1nc(C)c2cc(C(=O)N3CCOCC3)sc21	0	0	0	0	0	-	-
COc1ccc(C2C=C(c3ccc(Br)cc3)Nc3nc(N4C(=O)CCC4=O)nn32)cc1 (configuration not stated)	0	0	0	29	0	0	0
COc1cc2c(cc1OC)C(COc1ccc([N+](=O)[O-])cc1)NCC2 (configuration not stated)	0	0	0	14.3	0	0	0
Nc1[nH]c(C(=O)c2ccccc2)c(-c2ccc3ccccc3c2)c1C(=O)NCCc1ccc(Cl)cc1	0	0	0	-	0	-	-
CCOC(=O)C1=CN(C)C=C(C(=O)OCC)C1c1ccsc1	0	0	0	28.8	0	0	0
COc1cc(C)cc(C(=O)C=Cc2ccccc2)c1O	0	0	0	14.1	0	0	10.8
O=C1CCCN1c1ccc(S(=O)(=O)NCCOc2ccccc2)cc1	0	0	0	0	0	-	-
O=c1[nH]c(NCCO)nc2c1C1(CCCC1)Cc1ccccc1-2	0	0	0	0	0	-	-
Cc1cc(O)c(C(=O)/C=C/c2ccc(Cl)cc2)c(=O)o1	0	0	0	0	0	-	-
CN1C(=O)c2cccc3c(S(=O)(=O)NCCc4ccccc4)ccc1c23	0	0	0	0	0	-	-
S=C(Nc1ccccc1)OC1CCC12CCC(c1ccccc1)CC2 (configuration not stated)	0	0	0	0	0	-	-
CCN(CC)C(=O)c1[nH]cnc1C(=O)N[C@@H](C)C(=O)OCc1ccccc1	0	0	0	0	0	-	-
COC(=O)[C@]12C[C@H](CC(=O)NCc3cccc4ccccc34)C(=O)N(Cc3ccccc3)C1=C[C@H](C(C)(C)C)O[C@@H]2C	0	0	0	0	0	-	-
COC(=O)C1=CN(C(C)C)C=C(C(=O)OC)C1c1cccc(OC)c1	0	0	0	38.6	0	0	0
Cc1cc(SCC(=O)Nc2cccc(S(N)(=O)=O)c2)c(C)cc1Br	0	0	0	0	0	-	-
CCN(CC)C(=O)COc1ccc2oc(-c3ccco3)cc(=O)c2c1	0	0	0	28	0	52	55
CCN1C(=O)c2cccc3c(S(=O)(=O)NCc4ccccn4)ccc1c23	0	0	0	53	0	62	56
SMILES	ADAM17 inh	NPR1 activator	ADAM10 inh	KLK7 zymogen act	GC-B act	KLK7 act conf	EDANS-DABCYL int
C=CCNc1sc(C(=O)c2cccs2)c(N)c1C#N	0	0	0	87	0	0	0
CN1C(=O)c2cccc3c(S(=O)(=O)N4CCCC4C(=O)O)ccc1c23 (configuration not stated)	0	0	0	17	0	42	46
O=C(c1cccs1)N1C(=O)c2cccc3cccc1c23	0	0	0	32	0	0	0
O=C(NCCc1ccccc1)OCc1cn(Cc2cccc(Cl)c2)nn1	0	0	0	0	0	-	-
CCC(C)NC(=O)c1cc2c(=O)[nH]c3ccc(C)cc3c2s1 (configuration not stated)	0	0	0	35	0	0	0
COc1cc2oc3cc(C)oc(=O)c3c2cc1OC	0	0	0	35	0	60	73
O=S(=O)(NCc1cccs1)c1ccc(Br)cc1	0	0	0	0	0	-	-
CCN(CC)C(=O)C1=C(C)N(Cc2ccc(F)cc2)C(=O)C(CC(=O)NCCCCc2ccccc2)C1 (configuration not stated)	0	0	0	0	0	-	-
COC(=O)[C@]12C[C@H](CC(=O)NCCCN3CCCC3=O)C(=O)N(Cc3cccc4ccccc34)C1=C[C@H](C(C)(C)C)O[C@@H]2C	0	0	0	0	0	-	-
Cc1ccc(-c2csc3nc4ccc(C(=O)NCCO)cc4c(=O)n23)cc1	0	0	0	16	0	0	0
Cc1cc(=O)oc2c3c(cc(OCC(=O)NCC4CCC(C(=O)O)CC4)c12)OC(C)(C)CC3 (configuration not stated)	0	0	0	40	0	76	77
CC(c1c[nH]c2ccccc12)c1cn(C)c2ccccc12 (configuration not stated)	0	0	0	0	0	-	-
CCC(N=c1cc(-c2ccc(OC)c(OC)c2)oc2ccc(C)cc12)C(=O)O (configuration not stated)	0	0	0	19	0	29	26
Oc1ccc(C[C@@H](CN2CCCC2CN2C(=S)NC[C@@H]2Cc2ccccc2)N2C[C@H](Cc3ccccc3)N(CC3CCCCCC3)C2=S)cc1 (some centres not stated)	0	0	0	0	0	-	-
O=C1Nc2ccc(S(=O)(=O)NCc3ccco3)c3cccc1c23	0	0	0	28	0	40	37

Screens from PubChem BioAssay.
